The values that follow come from PubChem BioAssay (Tox21).

A short description of experiment [1]: qHTS assay to identify small molecule agonists of the vitamin D receptor (VDR) signaling pathway - cell viability counter screen (AID 743224; active = well fitted cell-killing curve with a large enough effect in the repeat runs; also: series mostly up to about 63 µM; nearly all actives have a fitted effect of over 50% in size). In outline: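 Cytotoxicity counter screen: VDR-bla cells, 16 h compound exposure at 37C, 5% CO2; CellTiter-Glo luminescence, 30 min RT, same wells as bla read.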
Experiment [2] in a line: qHTS assay to identify small molecule antagonists of the vitamin D receptor (VDR) signaling pathway - cell viability counter screen (AID 743225; active = well fitted cell-killing curve with a large enough effect in the repeat runs; also: nearly all actives have a fitted effect of over 50% in size). In short, it runs like this:
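VDR-bla HEK 293T cells, 4 h pre-incubation at 37C, then compound plus 1-alpha,25-dihydroxyvitamin D3 (3 nM final) for 16 h. After the beta-lactamase FRET read, CellTiter-Glo was added to the same wells; luminescence after 30 min at room temperature.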
On the technique in general: qHTS replaces the single test concentration by a dilution series.

Experiment [3] can be described thus: qHTS assay to identify small molecule agonists of the NFkB signaling pathway (AID 1159509; active = well fitted curve in the direction sought with a large enough effect in the signal ratio in the repeat runs, not every such curve was filed as active; the % refers to the signal ratio; also: series mostly up to about 61 µM). In short, it runs like this:
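Pathway activation was measured in ME-180 cells stably expressing beta-lactamase under NF-kB response element control. Substrate cleavage was read as the 460/530 nm emission shift after 5 hr compound incubation.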

Experiment [4] in a line: qHTS assay to identify small molecule agonists of the NFkB signaling pathway - cell viability counter screen (AID 1159515). Also: series mostly up to about 61 µM; nearly all actives have a fitted effect of over 55% in size. In outline: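 ME-180 NFkB-bla cells, 2,000/well; overnight attach; compound 5 hr, 37 C/5% CO2; LiveBLAzer substrate 1.5 hr RT; then CellTiter-Glo in same wells, 30 min RT, luminescence read.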
A short description of experiment [5]: qHTS assay to identify small molecule agonists of the endoplasmic reticulum stress response signaling pathway (AID 1159516; active = well fitted activation curve with a large enough effect in the signal ratio in the repeat runs, not every such curve was filed as active; the % refers to the signal ratio). In outline:
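HeLa ESRE-bla reporter line; cpd 5 h, 37 C/5% CO2; LiveBLAzer B/G FRET substrate 2 h RT; ex 405, em 460/530 nm.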

Experiment [6] in a line: qHTS assay to identify small molecule agonists of the endoplasmic reticulum stress response signaling pathway - cell viability counter screen (AID 1159517).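 Also: HeLa cells carrying an ER stress response element beta-lactamase reporter; series mostly up to about 61 µM; nearly all actives have a fitted effect of over 50% in size.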 In short, it runs like this: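 Cpd-treated ESRE-bla HeLa (5 hr, 37 C) → LiveBLAzer 2 hr RT → CellTiter-Glo 30 min RT → luminescence.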
The nature of experiment [7]: qHTS assay to identify small molecule antagonists of the retinoid-related orphan receptor gamma (ROR-gamma) signaling pathway - cell viability counter screen (AID 1159520; active = well fitted cell-killing curve with a large enough effect in the repeat runs; also: nearly all actives have a fitted effect of over 50% in size). In outline:
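Tet-on ROR gamma CHO cells (1,000/well) were plated 4 hr, given compounds in DMSO for 2 hr at 37 C, then induced with 1 uM final doxycycline for 16 hr. Viability was read as ATP by CellTiter-Glo luminescence after 30 min.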

The nature of experiment [8]: qHTS assay to identify small molecule agonists of the AP-1 signaling pathway - cell viability counter screen (AID 1159525). Also: nearly all actives have a fitted effect of over 55% in size. In outline: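 Each titration point was normalised to DMSO and tetra n-octyl ammonium bromide controls. The read was Cell Titer Glo luminescence after 30 min at RT, following 5 h compound exposure of ME-180 AP-1-bla cells at 37 °C.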
Experiment [9] can be described thus: qHTS assay to identify small molecule agonists of the AP-1 signaling pathway (AID 1159526). Also: potency is read from the fitted curve at half-maximal effect.

Inconclusive results are not listed. Calls of active or inactive are those of the source. Unless noted, calls follow the shape of the full dose curve.

For the compound `OC[C@H]1O[C@@H](O[C@H]2[C@H](O)[C@@H](O)[C@H](O)O[C@@H]2CO)[C@H](O)[C@@H](O)[C@H]1O`, the Potency result in [1], in [2], in experiment [7] and in [9] was “inactive” throughout. Moreover, the compound was classed as inactive in [3], in [4], in experiment [5], in experiment [6] and in [8].

In the case of `CC(C)NCC(O)COc1ccc(CCOCC2CC2)cc1` (stereo not given), the Potency result in experiment [1], in experiment [2], in [7] and in experiment [9] was “inactive” each time. The result in experiment [3], in experiment [4], in [5], in experiment [6] and in experiment [8] was inactive.

For `CC(=O)N(CC(O)CN(C(C)=O)c1c(I)c(C(=O)NCC(O)CO)c(I)c(C(=O)NCC(O)CO)c1I)c1c(I)c(C(=O)NCC(O)CO)c(I)c(C(=O)NCC(O)CO)c1I` (stereo not given), the Potency entry in experiment [1], in [2], in [7] and in experiment [9] was “inactive” in each case. For the same compound, the outcome in experiment [3], in experiment [4], in experiment [5], in experiment [6] and in experiment [8] was inactive.

`CO[Si](C)(C)OC`: the Potency result in experiment [1], in experiment [2], in experiment [7] and in experiment [9] was “inactive” in each case. Further, the compound was classed as inactive in [3], in [4], in [5], in experiment [6] and in experiment [8].

Turning to `CCOC(=O)c1cc(=O)c2c(OCC(COc3cccc4oc(C(=O)OCC)cc(=O)c34)OC(=O)[C@@H](N)CCCCN)cccc2o1`, the Potency result in experiment [1], in experiment [2], in [7] and in experiment [9] was “inactive” in each case. The compound was called inactive in experiment [3], in experiment [4], in experiment [5], in [6] and in experiment [8].

For `CN1[C@@H]2CC[C@H]1CC(OC(=O)c1c[nH]c3ccccc13)C2` (stereo not given in full), the Potency result in experiment [1], in experiment [2] and in [7] was “inactive” in each case. Moreover, the outcome in experiment [3], in [4], in experiment [5], in experiment [6] and in experiment [8] was inactive. Besides, the Potency in experiment [9] was 23.9 µM (active).

With `Cc1nc(-c2ccccn2)ncc1C(=O)Nn1cc(C)c2cc(F)ccc21`, the Potency entry in experiment [1], in experiment [2] and in experiment [7] was “inactive” in each case. For the same compound, the call in [3], in [4], in experiment [5], in experiment [6] and in experiment [8] was inactive.

`ICCc1ccccc1`: the Potency entry in experiment [1], in experiment [2] and in experiment [7] was “inactive” throughout. The compound was called inactive in experiment [3], in experiment [4], in [5], in [6] and in experiment [8].

Turning to `CC1(C)S[C@@H]2[C@H](NC(=O)C(C(=O)O)c3ccccc3)C(=O)N2[C@H]1C(=O)O` (stereo not given in full), the Potency entry in [1], in experiment [2], in [7] and in experiment [9] was “inactive” in each case. Moreover, the compound was classed as inactive in experiment [3], in experiment [4], in experiment [5], in experiment [6] and in [8].

`O=CCCc1ccccc1`: the Potency result in [1], in [2], in experiment [7] and in experiment [9] was “inactive” throughout. Moreover, the compound was called inactive in experiment [3], in experiment [4], in experiment [5], in experiment [6] and in experiment [8].

Take `Cc1c(N)cccc1N`: the Potency result in [1], in experiment [7] and in [9] was “inactive” in each case. In addition, the call in [3], in [4], in [5] and in [6] was inactive.
